The record followed here is PubChem BioAssay (Tox21).

Experiment [1] is described as follows: Human pregnane X receptor (PXR) small molecule agonists, qHTS cell viability counter screen (AID 1346977). Note: nearly all actives have a fitted effect of over 50% in size. In short, it runs like this:
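PXR-Luc HepG2 cells (2,000/well, 5% charcoal-stripped FBS) preincubated 5 hr, then exposed to compounds 24 hr at 37 C. Viability read in the same wells by CellTiter-Fluor fluorescence, reagent added at 23 hr, 1 hr incubation.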
On the technique in general: Quantitative high-throughput screening tests each substance at several concentrations.

A short description of experiment [2]: Caspase-3/7 induction in HepG2 cells by small molecules, qHTS assay (AID 1346978). Note: nearly all actives have a fitted effect of over 15% in size. In short, it runs like this: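 Wild-type HepG2 cells (2,000/well) were settled 5 h at 37 C, 5% CO2, then exposed to compounds in DMSO for 17 h. Caspase-3/7 activity was read by luminescence 30 min after adding Caspase-Glo 3/7 reagent at room temperature.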
A short description of experiment [3]: Caspase-3/7 induction in CHO-K1 cells by small molecules, qHTS cell viability counter screen (AID 1346979). Note: nearly all actives have a fitted effect of over 35% in size. The essentials:
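Wild-type CHO-K1 cells (1,500/well) treated with compound after 5 h plating; after 16 h at 37C, viability read as CellTiter-Fluor fluorescence following 1 h reagent incubation, in the same wells as the caspase read.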

A short description of experiment [4]: Caspase-3/7 induction in CHO-K1 cells by small molecules, qHTS assay (AID 1346980). Note: nearly all actives have a fitted effect of over 15% in size. In short, it runs like this: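 Wild-type cells were seeded at 1,500 per well and settled 5 hr at 37 C, 5% CO2, then exposed to DMSO-dissolved compounds for 17 hr. Caspase-Glo 3/7 reagent was added, and luminescence was read after 30min at room temperature.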
Experiment [5] in a line: Caspase-3/7 induction in HepG2 cells by small molecules, qHTS cell viability counter screen (AID 1346981). Note: series mostly up to about 92 µM; nearly all actives have a fitted effect of over 30% in size. In short, it runs like this:
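Treatment of HepG2 cells with DMSO-delivered compounds ran 16 hr at 37 C following a 5-hr pre-incubation of 2,000 cells/well. CellTiter-Fluor fluorescence, read after 1 hr, served as the viability measure in a qHTS format.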

Experiment [6] deals with Nuclear receptor subfamily 1 group I member 2 (Homo sapiens) (UniProt O75469). Kind of experiment: Human pregnane X receptor (PXR) small molecule agonists, qHTS assay (AID 1346982). Note: nearly all actives have a fitted effect of over 35% in size. Note: potency is the fitted concentration of half-maximal effect. In short, it runs like this: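 Stable HepG2 line reporting PXR-mediated CYP3A4 expression via luciferase. Treatment: 24 hr with compounds in DMSO at 37 C. Detection: ONE-Glo luminescence.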
Nuclear receptor subfamily 1 group I member 2 (Homo sapiens), sequence (O75469 whole entry, looked up): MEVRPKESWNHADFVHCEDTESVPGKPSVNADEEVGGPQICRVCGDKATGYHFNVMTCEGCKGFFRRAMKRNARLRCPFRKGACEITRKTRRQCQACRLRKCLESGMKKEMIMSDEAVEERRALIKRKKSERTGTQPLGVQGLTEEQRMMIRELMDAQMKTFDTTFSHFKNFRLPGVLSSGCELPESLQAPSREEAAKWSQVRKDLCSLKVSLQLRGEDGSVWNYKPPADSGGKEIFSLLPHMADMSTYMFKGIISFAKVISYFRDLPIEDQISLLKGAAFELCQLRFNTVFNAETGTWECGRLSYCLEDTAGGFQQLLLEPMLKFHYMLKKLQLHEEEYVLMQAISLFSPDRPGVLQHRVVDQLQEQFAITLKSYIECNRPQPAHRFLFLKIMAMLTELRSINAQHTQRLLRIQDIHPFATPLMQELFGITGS
Experiment [7] has as its target Acetylcholinesterase (Homo sapiens) (UniProt P22303). Put plainly: Acetylcholinesterase (AChE) small molecule antagonists: enzyme-based qHTS assay (AID 1347397; calls by dose curve; note: nearly all actives have a fitted effect of over 55% in size). The note with it: Potency: AChE enzyme activity inhibition. In short, it runs like this: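 Tox21 library chemicals are tested in qHTS format against recombinant human AChE. The enzyme, dispensed at 50 mU/mL, sits with compound for 30 min at room temperature. A DTNB–acetylthiocholine cocktail follows, and colour is read after 10 min.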

The target is the same in experiment [8]. Kind of experiment: Acetylcholinesterase (AChE) small molecule antagonists: fluorescence cell-based qHTS assay (AID 1347398; calls by dose curve; note: nearly all actives have a fitted effect of over 50% in size). As to conditions: Potency: AChE activity. The essentials:
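Cellular AChE inhibition: SH-SY5Y cells treated with test chemical for 30 min at 37 C, then acetylthiocholine hydrolysis followed over 40 min at room temperature via thiocholine-reactive Thiolite Green fluorescence (490/520 nm).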

The target is the same in experiment [9]. Put plainly: Acetylcholinesterase (AChE) small molecule antagonists: enzyme-based qHTS assay with human liver microsomes (AID 1347399; calls by dose curve; note: nearly all actives have a fitted effect of over 60% in size). As to conditions: Potency: qHTS inhibition. The essentials:
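Recombinant human AChE (50 mU/mL in the enzyme mix) and human liver microsomes (0.25 mg/mL final) were preincubated with compound and NADPH (0.25 mg/mL final) for 30 min at 37 C. Acetylthiocholine/DTNB was then added; thiocholine was read colorimetrically after 10 min at room temperature.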

The target in experiment [10] is Cytochrome P450 2D6 (Homo sapiens) (UniProt P10635). Put plainly: Cytochrome P450 Family 2 Subfamily D Member 6 (CYP2D6) small molecule antagonists: luciferase reporter qHTS assay (AID 1671196). Note: nearly all actives have a fitted effect of over 50% in size. Note: potency is the fitted concentration of half-maximal effect. In short, it runs like this:
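Chemicals tested for interference with CYP2D6 activity; proluciferin substrate, NADPH regeneration, 1 h at room temperature, luminescent detection.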
On the technique in general: Reporter assays use an easily measured gene product as a stand-in for the process of interest.

The target of experiment [11] is Cytochrome P450 2C19 (Homo sapiens) (UniProt P33261). Kind of experiment: Cytochrome P450 Family 2 Subfamily C Member 19 (CYP2C19) small molecule antagonists: luciferase reporter qHTS assay (AID 1671197). Note: nearly all actives have a fitted effect of over 65% in size. Note: potency is the fitted concentration of half-maximal effect. In short, it runs like this: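 Enzyme-substrate mix with proluciferin substrate (P450-Glo CYP2C19 system) preincubated with compounds 10 min at room temperature; NADPH regeneration solution added, 37C for 1 h; detection reagent stops reaction, luminescence read after 20 min. Ketoconazole positive control.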
Cytochrome P450 2C19 (Homo sapiens), sequence (P33261 whole entry, looked up): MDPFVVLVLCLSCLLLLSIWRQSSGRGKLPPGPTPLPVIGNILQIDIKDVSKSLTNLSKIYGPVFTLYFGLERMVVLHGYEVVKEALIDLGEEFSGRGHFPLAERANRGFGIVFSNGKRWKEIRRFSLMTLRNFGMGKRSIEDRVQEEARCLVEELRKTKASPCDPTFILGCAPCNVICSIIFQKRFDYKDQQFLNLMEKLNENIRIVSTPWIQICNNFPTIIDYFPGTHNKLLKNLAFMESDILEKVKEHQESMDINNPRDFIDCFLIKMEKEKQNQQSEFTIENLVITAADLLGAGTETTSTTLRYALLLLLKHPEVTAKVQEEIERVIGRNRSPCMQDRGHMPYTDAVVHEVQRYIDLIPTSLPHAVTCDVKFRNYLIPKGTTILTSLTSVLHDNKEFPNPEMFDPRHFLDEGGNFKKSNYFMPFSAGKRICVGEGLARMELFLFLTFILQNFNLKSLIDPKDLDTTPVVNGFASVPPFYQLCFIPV

For experiment [12], the target named is Cytochrome P450 2C9 (Homo sapiens) (UniProt P11712). Kind of experiment: Cytochrome P450 Family 2 Subfamily C Member 9 (CYP2C9) small molecule antagonists: luciferase reporter qHTS assay (AID 1671198). Note: nearly all actives have a fitted effect of over 50% in size. Note: potency is the fitted concentration of half-maximal effect. The essentials:
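CYP2C9 activity was measured with a P450-Glo proluciferin substrate. Enzyme–substrate mix was held with compound for 10 min at room temperature, then NADPH regeneration solution was added for 1 h at 37C. Luciferin product was read as luminescence.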

The target in experiment [13] is Cytochrome P450 1A2 (Homo sapiens) (UniProt P05177). Kind of experiment: Cytochrome P450 Family 1 Subfamily A Member 2 (CYP1A2) small molecule antagonists: luciferase reporter qHTS assay (AID 1671199). Note: nearly all actives have a fitted effect of over 50% in size. Note: potency is the fitted concentration of half-maximal effect. The essentials:
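Read-out is luminescence from luciferin detection reagent (20 min) proportional to CYP1A2 activity; compounds in DMSO preincubated 10 min with enzyme and proluciferin substrate, then NADPH regeneration solution, 1 h, room temperature.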

Experiment [14] has as its target Voltage-gated inwardly rectifying potassium channel KCNH2 (Homo sapiens) (UniProt Q12809). Put plainly: Human Ether-a-go-go-Related Gene (hERG) channel small molecule antagonists: fluorescence cell-based qHTS assay (AID 1671200). Note: nearly all actives have a fitted effect of over 50% in size. Note: potency is the fitted concentration of half-maximal effect. In short, it runs like this:
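hERG-U2OS cells plated overnight at 37 C, loaded with FluxOR II dye 1 h at RT in dark; after 10 min, thallium stimulus added. Fluorescence (480/540 nm) read kinetically for 2 min at 1 s intervals.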

Experiment [15] has as its target Cytochrome P450 3A4 (Homo sapiens) (UniProt P08684). Kind of experiment: Cytochrome P450 Family 3 Subfamily A Member 4 (CYP3A4) small molecule antagonists: luciferase reporter qHTS assay (AID 1671201). Note: nearly all actives have a fitted effect of over 50% in size. Note: potency is the fitted concentration of half-maximal effect. The essentials: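 P450-Glo CYP3A4 luminescent assay: compounds preincubated 10 min at room temperature with enzyme and proluciferin substrate, NADPH regeneration added, 1 h room-temperature reaction, stopped with luciferin detection reagent; luminescence read after 20 min. Ketoconazole positive control.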

The target of experiment [16] is Nuclear receptor subfamily 1 group I member 2 (Rattus norvegicus) (UniProt Q9R1A7). Kind of experiment: Rat pregnane X receptor (rPXR) activation by small molecules, qHTS assay (AID 1346983). Note: nearly all actives have a fitted effect of over 20% in size. As to conditions: rPXR luciferase reporter cells, One-Glo luminescence, 24 h; max activation: stronger effect = higher value. In short, it runs like this:
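Cell-based rPXR luciferase reporter assay, 2,000 cells per well, rested 5hr at 37 C before compound addition in DMSO, then 24 hr at 37 C. One-Glo reagent was added and luminescence read after 30 min at room temperature.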

The target of experiment [17] is Nuclear receptor subfamily 1 group I member 2 (Homo sapiens) (UniProt O75469). Put plainly: Human pregnane X receptor (PXR) activation by small molecules, qHTS assay (AID 1346985). Note: nearly all actives have a fitted effect of over 40% in size. The essentials: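 DPX-2 cells (HepG2 co-transfected with a PXR response element and a CYP3A4-promoter luciferase construct) were seeded at 2,000 per well, rested 5 hr at 37C, then exposed to DMSO-dissolved compounds for 24 hr. Activation was read as luciferase luminescence.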

Experiment [18] concerns the target Thyrotropin-releasing hormone receptor (Homo sapiens) (UniProt P34981). Kind of experiment: qHTS assay to identify small molecule agonists of the thyrotropin-releasing hormone receptor (TRHR) signaling pathway (AID 1346891; calls by dose curve; note: series mostly up to about 58 µM). The essentials:
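HEK293 cells expressing TRHR plated 18 h at 37 C/5% CO2, calcium dye-loaded 2 h at 37 C, then compound added (agonist mode); kinetic calcium fluorescence read 3 min at 1 s intervals; 15 concentrations in triplicate.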

The target of experiment [19] is Acetylcholinesterase (Homo sapiens) (UniProt P22303). Put plainly: Acetylcholinesterase (AChE) small molecule antagonists: colormetric cell-based qHTS assay (AID 1347395; calls by dose curve; note: nearly all actives have a fitted effect of over 30% in size). The essentials:
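SH-SY5Y cells attached overnight, exposed to compound 30 min at 37 C, then given DTNB/acetylthiocholine; after 90 min at 37 C, colorimetric thiocholine read gives cellular AChE activity.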

Each structure is given as a SMILES string. “And” between values parts separate entries of the source, which are not always exact repeats. Identical values can stand only once. Inconclusive results are not listed. The source holds several records for some structures; these can differ, active in one and inactive in another. The source made the active and inactive calls. Unless noted, calls come from the whole dose curve; as a rule, active = well fitted curve in the direction sought with a large enough effect in the repeat runs; inconclusive = weak or mixed curves; inactive = no such curve, though single readings can be large; an effect the other way counts as inactive or inconclusive.
% is set by controls: 0 for no effect and ±100 for the full control effect.

Cytochrome P450 3A4 (Homo sapiens), sequence (P08684 whole entry, looked up): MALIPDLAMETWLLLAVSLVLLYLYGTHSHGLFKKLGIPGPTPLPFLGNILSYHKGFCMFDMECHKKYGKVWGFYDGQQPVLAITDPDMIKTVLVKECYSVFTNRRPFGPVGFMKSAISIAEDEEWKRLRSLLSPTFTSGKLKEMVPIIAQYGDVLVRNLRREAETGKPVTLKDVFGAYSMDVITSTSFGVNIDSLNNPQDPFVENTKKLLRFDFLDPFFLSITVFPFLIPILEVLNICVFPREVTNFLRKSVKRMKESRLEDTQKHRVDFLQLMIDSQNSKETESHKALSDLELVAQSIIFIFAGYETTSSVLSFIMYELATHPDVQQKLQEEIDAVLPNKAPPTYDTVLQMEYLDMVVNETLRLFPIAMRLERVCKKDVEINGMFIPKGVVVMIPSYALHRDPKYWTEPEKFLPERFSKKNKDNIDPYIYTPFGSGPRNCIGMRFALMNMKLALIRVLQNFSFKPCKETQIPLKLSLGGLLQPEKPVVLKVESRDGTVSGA
Voltage-gated inwardly rectifying potassium channel KCNH2 (Homo sapiens), sequence (Q12809 whole entry, looked up): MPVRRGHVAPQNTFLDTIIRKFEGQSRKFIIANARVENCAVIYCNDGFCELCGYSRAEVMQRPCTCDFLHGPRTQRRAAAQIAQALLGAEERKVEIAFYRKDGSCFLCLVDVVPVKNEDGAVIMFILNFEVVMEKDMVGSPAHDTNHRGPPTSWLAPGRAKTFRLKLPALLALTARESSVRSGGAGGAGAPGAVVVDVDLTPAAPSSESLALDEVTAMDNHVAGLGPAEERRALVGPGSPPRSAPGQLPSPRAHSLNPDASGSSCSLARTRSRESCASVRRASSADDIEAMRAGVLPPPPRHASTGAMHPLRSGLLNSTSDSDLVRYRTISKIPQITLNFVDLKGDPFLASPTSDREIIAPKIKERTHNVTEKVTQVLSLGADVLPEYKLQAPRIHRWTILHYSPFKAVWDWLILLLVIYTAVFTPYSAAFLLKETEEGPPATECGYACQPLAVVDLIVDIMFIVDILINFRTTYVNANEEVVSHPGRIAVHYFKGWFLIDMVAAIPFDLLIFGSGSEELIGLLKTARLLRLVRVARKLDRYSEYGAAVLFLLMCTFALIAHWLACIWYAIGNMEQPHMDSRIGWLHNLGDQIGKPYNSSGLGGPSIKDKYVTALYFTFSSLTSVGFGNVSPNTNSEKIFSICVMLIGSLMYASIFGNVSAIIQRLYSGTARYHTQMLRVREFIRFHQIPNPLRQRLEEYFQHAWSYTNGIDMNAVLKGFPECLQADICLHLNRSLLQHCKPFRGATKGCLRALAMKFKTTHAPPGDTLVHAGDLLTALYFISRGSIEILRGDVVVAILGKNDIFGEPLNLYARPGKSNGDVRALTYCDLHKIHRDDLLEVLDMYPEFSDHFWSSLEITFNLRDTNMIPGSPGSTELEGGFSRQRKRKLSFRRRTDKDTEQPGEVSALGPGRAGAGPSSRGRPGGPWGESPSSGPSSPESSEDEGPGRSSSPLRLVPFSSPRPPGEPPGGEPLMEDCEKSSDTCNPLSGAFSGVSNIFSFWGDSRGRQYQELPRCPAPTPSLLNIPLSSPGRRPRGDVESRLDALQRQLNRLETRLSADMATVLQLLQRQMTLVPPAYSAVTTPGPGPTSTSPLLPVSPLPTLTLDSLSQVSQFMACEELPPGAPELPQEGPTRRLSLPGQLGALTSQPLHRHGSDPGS
Cytochrome P450 2C9 (Homo sapiens), sequence (P11712 whole entry, looked up): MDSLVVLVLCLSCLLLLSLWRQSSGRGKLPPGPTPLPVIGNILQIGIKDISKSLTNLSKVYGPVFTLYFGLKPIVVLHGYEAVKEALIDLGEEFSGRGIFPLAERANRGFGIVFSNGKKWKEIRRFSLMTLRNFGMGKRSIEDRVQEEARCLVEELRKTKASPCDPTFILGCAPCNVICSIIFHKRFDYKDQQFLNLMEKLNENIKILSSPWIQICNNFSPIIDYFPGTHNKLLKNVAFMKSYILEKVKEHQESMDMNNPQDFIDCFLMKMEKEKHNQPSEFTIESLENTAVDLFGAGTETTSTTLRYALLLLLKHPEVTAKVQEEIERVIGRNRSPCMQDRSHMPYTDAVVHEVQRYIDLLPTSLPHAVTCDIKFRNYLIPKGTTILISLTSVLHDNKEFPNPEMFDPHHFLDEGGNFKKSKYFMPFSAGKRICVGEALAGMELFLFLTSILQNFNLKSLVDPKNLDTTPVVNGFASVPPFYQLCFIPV
Thyrotropin-releasing hormone receptor (Homo sapiens), sequence (P34981 whole entry, looked up): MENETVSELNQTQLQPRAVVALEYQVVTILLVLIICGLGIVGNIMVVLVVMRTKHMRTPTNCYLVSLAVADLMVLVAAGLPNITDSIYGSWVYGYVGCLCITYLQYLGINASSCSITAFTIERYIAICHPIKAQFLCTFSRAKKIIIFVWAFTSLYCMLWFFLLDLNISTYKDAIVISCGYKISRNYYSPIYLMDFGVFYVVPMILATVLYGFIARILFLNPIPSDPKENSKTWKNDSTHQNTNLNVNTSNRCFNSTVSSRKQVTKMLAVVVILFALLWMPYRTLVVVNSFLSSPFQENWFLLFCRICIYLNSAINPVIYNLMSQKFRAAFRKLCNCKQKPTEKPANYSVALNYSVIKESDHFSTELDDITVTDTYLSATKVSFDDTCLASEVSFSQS
Cytochrome P450 2D6 (Homo sapiens), sequence (P10635 whole entry, looked up): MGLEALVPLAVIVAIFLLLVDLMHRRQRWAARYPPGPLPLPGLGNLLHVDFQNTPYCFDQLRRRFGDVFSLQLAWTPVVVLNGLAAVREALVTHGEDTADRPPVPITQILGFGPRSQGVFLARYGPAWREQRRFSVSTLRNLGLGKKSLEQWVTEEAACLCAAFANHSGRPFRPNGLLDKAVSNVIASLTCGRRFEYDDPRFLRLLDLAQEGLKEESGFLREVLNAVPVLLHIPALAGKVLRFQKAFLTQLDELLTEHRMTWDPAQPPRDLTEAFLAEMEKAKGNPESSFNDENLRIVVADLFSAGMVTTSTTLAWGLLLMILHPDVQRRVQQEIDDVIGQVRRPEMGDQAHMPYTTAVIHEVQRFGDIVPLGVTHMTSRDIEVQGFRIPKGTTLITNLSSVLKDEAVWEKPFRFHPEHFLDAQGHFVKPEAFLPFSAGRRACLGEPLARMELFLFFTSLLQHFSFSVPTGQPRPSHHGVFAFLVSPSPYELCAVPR
Cytochrome P450 1A2 (Homo sapiens), sequence (P05177 whole entry, looked up): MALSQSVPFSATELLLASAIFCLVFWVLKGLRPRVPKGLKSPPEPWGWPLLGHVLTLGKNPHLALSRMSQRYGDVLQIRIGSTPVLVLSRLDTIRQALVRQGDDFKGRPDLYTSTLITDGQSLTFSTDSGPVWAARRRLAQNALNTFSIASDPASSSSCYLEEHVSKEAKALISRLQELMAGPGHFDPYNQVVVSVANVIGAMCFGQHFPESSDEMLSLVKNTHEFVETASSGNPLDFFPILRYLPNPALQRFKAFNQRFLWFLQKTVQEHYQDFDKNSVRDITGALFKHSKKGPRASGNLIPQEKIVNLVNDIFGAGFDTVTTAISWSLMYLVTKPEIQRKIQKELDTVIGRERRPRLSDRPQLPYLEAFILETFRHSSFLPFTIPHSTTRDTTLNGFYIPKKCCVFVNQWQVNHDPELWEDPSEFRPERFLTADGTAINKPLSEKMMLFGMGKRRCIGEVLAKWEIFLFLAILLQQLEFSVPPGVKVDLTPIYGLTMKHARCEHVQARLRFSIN
Nuclear receptor subfamily 1 group I member 2 (Rattus norvegicus), sequence (Q9R1A7 whole entry, looked up): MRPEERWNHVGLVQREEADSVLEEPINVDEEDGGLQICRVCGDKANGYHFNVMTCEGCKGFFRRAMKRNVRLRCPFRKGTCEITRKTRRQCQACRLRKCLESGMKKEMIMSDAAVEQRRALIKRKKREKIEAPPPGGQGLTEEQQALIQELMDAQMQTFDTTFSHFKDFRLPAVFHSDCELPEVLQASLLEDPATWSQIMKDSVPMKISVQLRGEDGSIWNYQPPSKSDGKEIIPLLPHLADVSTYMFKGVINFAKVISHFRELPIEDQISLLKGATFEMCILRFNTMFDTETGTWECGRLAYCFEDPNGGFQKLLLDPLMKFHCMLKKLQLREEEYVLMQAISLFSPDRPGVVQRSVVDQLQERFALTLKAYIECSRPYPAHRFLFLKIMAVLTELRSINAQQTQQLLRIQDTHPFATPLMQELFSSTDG

In the case of `CC(=O)C1CCOC1=O` (centres undefined), the Potency result in [1], in experiment [3], in experiment [5], in experiment [6], in experiment [7] and in experiment [8] was “inactive” in each case. Also, the Potency entry in experiment [9], in experiment [10], in experiment [11], in experiment [12], in experiment [13] and in experiment [14] was “inactive” throughout. Moreover, in experiment [15], the Potency entry is “inactive”. The result in experiment [2] and in [4] was inactive.

Regarding `Clc1cnc(Oc2ccc(Oc3ncc(Cl)cc3Cl)cc2)c(Cl)c1`, the Potency entry in [1], in experiment [3], in experiment [5], in [6], in [7] and in [8] was “inactive” each time. Moreover, the Potency result in experiment [9], in experiment [10], in experiment [11], in experiment [12] and in [15] was “inactive” each time. Further, the compound was called inactive in experiment [2]. Besides, the Potency in experiment [13] is 24.9 µM (active) and inactive; in experiment [14], 19.5 µM (active).

On to `NNc1ccccc1`, for which the Potency result in experiment [1], in experiment [3], in experiment [5], in experiment [17] and in experiment [14] was “inactive” each time. Besides, the call in experiment [2] and in experiment [4] was inactive. Further, the Potency in experiment [6] was 61 µM (active) and inactive; in [12], 39.5 µM (active) and 39.8 µM (active) and 50.2 µM (active). For the same compound, in [16], the max activation was -1.33% (inactive).

On to `Cc1ccc(N=C=O)cc1N=C=O`, for which the result in [18] and in experiment [2] was inactive. In addition, the Potency result in [1], in experiment [3], in [5], in experiment [7], in experiment [8] and in [9] was “inactive” throughout. The Potency entry in experiment [14] is “inactive”. Further, the Potency in experiment [6] is 60.9 µM (active) and inactive; in [10] it was 40.9 µM (active) and 11.2 µM (active) and inactive; in experiment [11], 36.5 µM (active) and 10 µM (active) and inactive; in [12] it was 36.5 µM (active) and 25.1 µM (active) and 79.6 µM (active); in experiment [13], 36.5 µM (active) and 35.5 µM (active); in experiment [15] it was 5.78 µM (active) and 2.82 µM (active) and inactive.

`OCC(O)CCl` (centres undefined): the Potency result in experiment [1], in experiment [3], in experiment [5], in [6], in experiment [7] and in experiment [8] was “inactive” each time. In addition, the Potency result in experiment [9], in [10], in [12], in experiment [14] and in experiment [15] was “inactive” in each case. Further, the compound was classed as inactive in experiment [2] and in experiment [4]. For the same compound, in experiment [11], the Potency was 79.6 µM (active) and inactive.

As to `Cc1ccc(N)cc1`, the Potency entry in experiment [1], in experiment [3], in experiment [5], in [14] and in experiment [15] was “inactive” each time. Besides, the compound was called inactive in experiment [2]. The Potency was 4.35 µM (active) and 29.6 µM (active) and 27.3 µM (active) in experiment [6]; 5.06 µM (active) and 25.2 µM (active) in [10]; 35.8 µM (active) and 38.6 µM (active) and 31.7 µM (active) in experiment [11]; 40.2 µM (active) in experiment [12]; 28.4 µM (active) and 30.6 µM (active) and 25.2 µM (active) in experiment [13].

For `C/C=C/c1ccc2c(c1)OCO2`, the Potency result in [1], in experiment [3], in experiment [5], in [6], in experiment [19] and in [7] was “inactive” each time. For the same compound, the Potency entry in experiment [8], in [9], in experiment [10], in experiment [12], in experiment [14] and in experiment [15] was “inactive” throughout. The compound was called inactive in experiment [2]. The Potency entry in experiment [11] is “inactive and 79.6 µM (active)”; in experiment [13], 39.9 µM (active).
